PubChem BioAssay (NCI)
Compounds without any hit were thinned out: in the full panel of roughly 83,000, 20% have a hit.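 Testing used 96-well plates and a 48-hour single-concentration exposure. Example: -40 means 40% of the starting cells died.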 Activity calls are given as the source filed them. The calls were made as follows: active = growth percent below 10; inactive = the rest.

Legend:
Experiment in all cases: NCI-60 one-dose screen, 48 h (100 = growth as untreated, 0 = no growth, -100 = all killed)
Conditions in all cases: 10 µM unless noted
HCT-15 colon = test system: HCT-15 colon
HT29 colon = test system: HT29 colon
SNB-75 CNS = test system: SNB-75 CNS
SNB-19 CNS = test system: SNB-19 CNS
U251 CNS = test system: U251 CNS
PC-3 prostate = test system: PC-3 prostate
SK-MEL-5 melanoma = test system: SK-MEL-5 melanoma
UACC-62 melanoma = test system: UACC-62 melanoma
SK-MEL-2 melanoma = test system: SK-MEL-2 melanoma
EKVX NSCLC = test system: EKVX NSCLC
SN12C renal = test system: SN12C renal
UO-31 renal = test system: UO-31 renal
TK-10 renal = test system: TK-10 renal
ACHN renal = test system: ACHN renal
CAKI-1 renal = test system: CAKI-1 renal
A498 renal = test system: A498 renal
CCRF-CEM leukemia = test system: CCRF-CEM leukemia
MOLT-4 leukemia = test system: MOLT-4 leukemia
SK-MEL-28 melanoma = test system: SK-MEL-28 melanoma
LOX IMVI melanoma = test system: LOX IMVI melanoma

Measured: growth

CN(C)CC(C)(C)C(=O)/C=C/c1ccccc1
active: HCT-15 colon -47.6% [25 µM] | HT29 colon -16.7% [25 µM] | SNB-75 CNS -13.7% [25 µM] | SNB-19 CNS -1% [25 µM] | U251 CNS -41.5% [25 µM] | PC-3 prostate -34.4% [25 µM] | SK-MEL-5 melanoma -86.8% [25 µM] | UACC-62 melanoma -73.6% [25 µM] | SK-MEL-2 melanoma -74.2% [25 µM] | EKVX NSCLC -18.5% [25 µM] | SN12C renal -34.1% [25 µM] | UO-31 renal -90.3% [25 µM] | TK-10 renal -9.48% [25 µM] | ACHN renal -71.4% [25 µM] | CAKI-1 renal -6.22% [25 µM] | A498 renal -14.7% [25 µM] | CCRF-CEM leukemia 2.8% [25 µM] | MOLT-4 leukemia -5.22% [25 µM]

O=C(O)CCCN1C(=O)/C(=C/c2cn(-c3ccccc3)nc2-c2ccc([N+](=O)[O-])cc2)SC1=S
inactive: HCT-15 colon 35.8% | HT29 colon 87.1% | SNB-75 CNS 95.7% | SNB-19 CNS 48.9% | U251 CNS 38.2% | PC-3 prostate 56.4% | SK-MEL-5 melanoma 52.7% | UACC-62 melanoma 47% | SK-MEL-28 melanoma 49.4% | SK-MEL-2 melanoma 77.6% | EKVX NSCLC 67% | SN12C renal 50% | UO-31 renal 40.2% | TK-10 renal 78.2% | ACHN renal 56.8% | CAKI-1 renal 65.1% | A498 renal 88.2% | CCRF-CEM leukemia 27.6% | MOLT-4 leukemia 54.5%

Cc1ccc(C(=O)c2ccc(CC(=O)N/N=C/c3ccccc3O)n2C)cc1
inactive: HCT-15 colon 43.5% | HT29 colon 101% | SNB-75 CNS 59.6% | SNB-19 CNS 79.3% | U251 CNS 76.2% | PC-3 prostate 86.8% | SK-MEL-5 melanoma 87.4% | UACC-62 melanoma 87.2% | SK-MEL-28 melanoma 84.3% | SK-MEL-2 melanoma 89.6% | EKVX NSCLC 82.8% | SN12C renal 89.8% | UO-31 renal 40.6% | TK-10 renal 85.1% | ACHN renal 53.2% | CAKI-1 renal 64.5% | A498 renal 82% | CCRF-CEM leukemia 54.1% | MOLT-4 leukemia 74%

Clc1ccc(/C=N\N=C\c2ccc(Cl)c(Cl)c2)cc1Cl
active: HCT-15 colon 7.55% | ACHN renal -3.05%
inactive: HT29 colon 32.3% | SNB-75 CNS 123% | SNB-19 CNS 95.1% | U251 CNS 76.3% | PC-3 prostate 71% | SK-MEL-5 melanoma 93.8% | UACC-62 melanoma 84.1% | LOX IMVI melanoma 72.4% | SK-MEL-2 melanoma 18.4% | EKVX NSCLC 111% | SN12C renal 87.3% | UO-31 renal 77.4% | TK-10 renal 97.5% | CAKI-1 renal 33% | A498 renal 108% | CCRF-CEM leukemia 83.1% | MOLT-4 leukemia 93.1%

OB1OCc2cc(/C=C/c3cccc(C(F)(F)F)c3)ccc21
inactive: HCT-15 colon 17.8% | HT29 colon 25.9% | SNB-19 CNS 20.8% | PC-3 prostate 23.6% | UACC-62 melanoma 19.9% | SK-MEL-28 melanoma 45.5% | SK-MEL-2 melanoma 60.2% | EKVX NSCLC 26.5% | SN12C renal 15.2%
active: SNB-75 CNS -19.3% | U251 CNS 0.414% | SK-MEL-5 melanoma -14.1% | UO-31 renal -28.6% | TK-10 renal -19.3% | ACHN renal -91.6% | CAKI-1 renal -46% | A498 renal 6.25% | CCRF-CEM leukemia 7.57% | MOLT-4 leukemia -3.42%

Cn1ccnc1C(=O)/C=C/c1ccc(CC(=O)Nc2cc(C(F)(F)F)cc(C(F)(F)F)c2)cc1
inactive: HCT-15 colon 53% | HT29 colon 66.4% | SNB-75 CNS 58.3% | SNB-19 CNS 67.1% | U251 CNS 40.8% | PC-3 prostate 55.9% | SK-MEL-5 melanoma 76.5% | UACC-62 melanoma 67.5% | SK-MEL-28 melanoma 91.2% | SK-MEL-2 melanoma 102% | EKVX NSCLC 89.8% | SN12C renal 67.4% | UO-31 renal 63.2% | TK-10 renal 106% | ACHN renal 84.5% | CAKI-1 renal 76.4% | A498 renal 90% | CCRF-CEM leukemia 47.5% | MOLT-4 leukemia 14.7%

Nc1n[nH]c2cccc(C#Cc3cccc(C(=O)Nc4cc(C(F)(F)F)cc(C(F)(F)F)c4)c3)c12
inactive: HCT-15 colon 70.4% | HT29 colon 46.4% | SNB-75 CNS 91.5% | SNB-19 CNS 105% | U251 CNS 84% | PC-3 prostate 33% | SK-MEL-5 melanoma 73% | UACC-62 melanoma 50% | SK-MEL-28 melanoma 62.1% | SK-MEL-2 melanoma 72.2% | EKVX NSCLC 92% | SN12C renal 61.1% | UO-31 renal 42.5% | TK-10 renal 109% | ACHN renal 76.3% | CAKI-1 renal 96.2% | A498 renal 89.3% | CCRF-CEM leukemia 12.1% | MOLT-4 leukemia 35.4%

Nc1ncnc2c1C(c1ccccc1)c1ccc3ccccc3c1O2 (configuration not stated)
inactive: HCT-15 colon 96.5% | HT29 colon 92.5% | SNB-75 CNS 64.7% | SNB-19 CNS 80.7% | U251 CNS 86.4% | PC-3 prostate 70.5% | SK-MEL-5 melanoma 77.7% | UACC-62 melanoma 68.5% | LOX IMVI melanoma 72.1% | SK-MEL-2 melanoma 91.1% | EKVX NSCLC 90.6% | SN12C renal 73.6% | UO-31 renal 56.5% | TK-10 renal 96% | ACHN renal 80.9% | CAKI-1 renal 81.1% | A498 renal 94.7% | CCRF-CEM leukemia 91.6% | MOLT-4 leukemia 68.4%

CC/C(=C(/c1ccc(Cl)cc1)c1ccc(OCCN(C)C)cc1)c1ccc(Cl)cc1
inactive: HCT-15 colon 32.2% | HT29 colon 22.4% | SNB-75 CNS 61.9% | SNB-19 CNS 78.4% | U251 CNS 37.8% | PC-3 prostate 71.4% | SK-MEL-5 melanoma 86.4% | UACC-62 melanoma 96.3% | SK-MEL-28 melanoma 90.3% | SK-MEL-2 melanoma 80.9% | EKVX NSCLC 73.7% | SN12C renal 81.3% | UO-31 renal 64.3% | TK-10 renal 77.8% | ACHN renal 83.9% | CAKI-1 renal 60.4% | A498 renal 59% | CCRF-CEM leukemia 62.5% | MOLT-4 leukemia 58.2%

O=C(Nc1cccc(-c2ccc(Cl)c(C(F)(F)F)c2)c1)C1CCN(Cc2cccc3cccnc23)CC1
inactive: SNB-75 CNS 40.3% | SNB-19 CNS 61.4% | PC-3 prostate 10.8% | UACC-62 melanoma 25.9% | SK-MEL-2 melanoma 31.6% | EKVX NSCLC 34.6% | TK-10 renal 80.6% | A498 renal 58.7%
active: HCT-15 colon -83% | HT29 colon -62.2% | U251 CNS -82.4% | SK-MEL-5 melanoma -93.4% | SK-MEL-28 melanoma -67.6% | SN12C renal 4.06% | UO-31 renal 2.47% | ACHN renal -90.6% | CAKI-1 renal -52.5% | CCRF-CEM leukemia 4.08% | MOLT-4 leukemia -9.69%

COc1ccc(-c2ccc(-c3ccc(C(=N)N)cc3)s2)cc1Cl
active: HCT-15 colon -70.3% | HT29 colon 0.572% | U251 CNS -62.4% | PC-3 prostate -25% | SN12C renal -69.1% | UO-31 renal -47.6% | ACHN renal -98.7% | CAKI-1 renal -88.2% | CCRF-CEM leukemia -41.3% | MOLT-4 leukemia -50.1%
inactive: SNB-75 CNS 100% | SNB-19 CNS 24% | SK-MEL-5 melanoma 87.7% | UACC-62 melanoma 88.3% | SK-MEL-28 melanoma 102% | SK-MEL-2 melanoma 101% | EKVX NSCLC 68.3% | TK-10 renal 111% | A498 renal 90.3%

O=C(C[C@]1(O)C(=O)Nc2ccccc21)c1cccc(C(F)(F)F)c1
inactive: HCT-15 colon 96.5% | HT29 colon 96.1% | SNB-75 CNS 76.8% | SNB-19 CNS 95.9% | U251 CNS 92.4% | PC-3 prostate 81.4% | SK-MEL-5 melanoma 91.7% | UACC-62 melanoma 78.3% | LOX IMVI melanoma 93.2% | SK-MEL-2 melanoma 91.2% | EKVX NSCLC 99.5% | SN12C renal 80% | UO-31 renal 58.1% | TK-10 renal 138% | ACHN renal 88.2% | CAKI-1 renal 81.7% | A498 renal 99.8% | CCRF-CEM leukemia 97% | MOLT-4 leukemia 96%
